The structures appear in SMILES notation. About 2,100 (84%) of roughly 2,500 compounds were called active.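 How the source made its calls: active means toxic compounds, whose cell viability fell below 70% of untreated control cells; inactive means the rest.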 The set was probably picked from earlier hits. Not all results are given here. Where a call stands in place of a potency, no number is given. Potency and affinity values are given separately.

Here are results for 104 molecules from PubChem BioAssay AID2410 (Southern Research Specialized Biocontainment Screening …, 2010).

A short description of the test: HEp-2 cell cytotoxicity, dose response, cytotoxicity control for RSV inhibitor project, HTS (AID 2410).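 Further: cells exposed to compound for six days before readout.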 As to conditions: HEp-2 viability, luminescence, cytotoxicity counter-screen; series mostly up to 50 µM. In general terms: Counterscreens check selectivity or assay interference.
In the case of `COCCN(C(=O)CSc1nnc(-c2ccc(C)c(C)c2)o1)c1c(N)n(CC(C)C)c(=O)[nH]c1=O`, the molecule was called inactive.
`COc1ccc2[nH]c3c(=S)nc[nH]c3c2c1`: the outcome was inactive.
Consider `c1ccc(N2CCN(Cc3nc4ccccc4[nH]3)CC2)nc1`, for which the molecule was classed as inactive.
`O=C(OCC(=O)N1CCCC1=O)c1ccc(Cl)cc1[N+](=O)[O-]`: the molecule was called inactive.
For the molecule `CC(=O)Nc1ccc(NC(=O)C(C)OC(=O)c2ccccc2C(=O)c2ccc(Cl)c([N+](=O)[O-])c2)cc1` (centres undefined), the result was inactive.
For `COc1ccc(C(=O)NCC(=O)N/N=C/c2c(C)[nH]c3ccccc23)cc1OC`, the outcome was inactive.
In the case of `COc1cc(O)cc(O)c1C(=O)/C=C/c1ccccc1` it was “inactive”; in that of `COc1ccc(C(CNC(=S)NCc2ccccc2)N2CCCC2)cc1` (centres undefined), “inactive”; in that of `COC(=O)C1=C(C)N(Cc2ccccc2)C(=O)N[C@H]1c1ccc(Br)cc1`, “inactive”.
As for `CC(=O)Nc1ccc(C(=O)OCc2ccc(Cl)cc2)cc1`, the outcome was inactive.
In the case of `COc1cc(/C=N/N=C(\N)c2nonc2N)cc(OC)c1OC` it was “inactive”; in that of `COc1cccc(/C=N/N=C(\N)c2nonc2N)c1O`, “inactive”; in that of `C/C(N)=C(/C#N)C(=O)COC(=O)c1cccc(C)c1O`, “inactive”.
`C/C(N)=C(/C#N)C(=O)COc1ncnc2ccccc12`: the molecule was called inactive.
Consider `C/C(N)=C(/C#N)C(=O)COc1ncnc2ccc(Br)cc12`, for which the molecule was called inactive.
On to `Cc1c(NC(=O)CN2C(=O)NC3(CCCCC3C)C2=O)cccc1[N+](=O)[O-]` (centres undefined), for which the molecule was classed as inactive.
The same measure for `Fc1cccc(Nc2nc(-c3ccncc3)nc3ccccc23)c1`: “inactive”; for `COc1ccc(/C(C)=N/NC(=O)CN(c2ccc(OC)cc2)S(=O)(=O)c2ccccc2)cc1`: “inactive”; for `Cc1nc2nc(-c3ccccc3)nn2c(C)c1Cl`: “inactive”.
The same measure for `O=C(c1cc(-c2ccc(Cl)cc2Cl)on1)N1CCOCC1`: “inactive”; for `Cc1ccc(-c2nc(CCN3C(=O)c4ccccc4C3=O)cs2)cc1`: “inactive”; for `Cc1ccc2c(n1)sc1c(-c3ccc(Br)cc3)c(C#N)c(N)nc12`: “inactive”.
In the case of `Nc1ccc(Br)c2c1C(=O)c1ccccc1C2=O` it was “inactive”; in that of `COc1ccc(N(C)C(=O)C2CCCN2S(=O)(=O)c2cccc3nsnc23)c(OC)c1` (centres undefined), “inactive”; in that of `COc1ccc(NC(=O)c2cccs2)c([N+](=O)[O-])c1`, “inactive”.
As for `COc1ccccc1CNC(=O)C1CCN(S(=O)(=O)c2cccc3nonc23)CC1`, the molecule was called inactive.
`C/C(NC(=O)c1cccc(F)c1)=C1/C(=O)C[C@@H]2[C@H]1C2(C)C`: the call was inactive.
The same measure for `C/C(N)=C(/C#N)C(=O)CN1C(=O)NC(Cc2c[nH]c3ccccc23)C1=O` (centres undefined): “inactive”; for `O=C(Nc1ccon1)c1sc2ccccc2c1Cl`: “inactive”.
With `CS(=O)(=O)NNC(=O)c1cc2cc3ccccc3nc2s1`, the result was inactive.
The same measure for `O=C(Nc1ccc(Cl)cc1)N1CCc2[nH]c3ccccc3c2C1`: “inactive”; for `CCC(=O)Nc1nc(C)c(-c2csc(Nc3ccccn3)n2)s1`: “inactive”.
Take `Cc1cc(Nc2cccc(Cl)c2)nc(-c2ccccc2O)n1`: the result was inactive.
On to `Cc1cc(Nc2cccc(F)c2)nc(-c2ccccc2O)n1`, for which the result was inactive.
In the case of `CC1CCCN(C(=O)COC(=O)c2ccc3[nH]c4c(c3c2)CCCC4)C1` (centres undefined) it was “inactive”; in that of `Cc1cccc(C)c1N=Cc1c(O)n(-c2nccs2)c(=O)c2ccccc12`, “inactive”.
Regarding `COc1ccccc1NCC(=O)Nc1cc(S(=O)(=O)N2CCOCC2)ccc1N1CCOCC1`, the result was inactive.
With `Cc1ccnc(NC(=O)c2cccc(S(=O)(=O)N3CCN(c4ccccc4)CC3)c2)c1`, the call was inactive.
Take `O=C(NCc1ccccc1Cl)C1CCN(S(=O)(=O)c2cccc3nonc23)CC1`: the result was inactive.
As to `COc1ccc2o/c(=N\O)c(C(=O)Nc3ccccc3OC)cc2c1`, the molecule was called inactive.
The same measure for `COc1ccc(C(=O)N/C(=C/c2cccs2)c2nc3ccccc3[nH]2)cc1OC`: “inactive”.
For the molecule `CSc1nc(N2CCOCC2)nc2ccc(C)cc12`, the molecule was classed as inactive.
In the case of `O=C1c2ccccc2C(=O)N1CCCCN(C(=O)c1cc2ccccc2oc1=O)c1ccc(Cl)cc1` it was “inactive”.
In the case of `COc1ccccc1CNC(=O)C(NS(=O)(=O)c1cccc2nsnc12)C(C)C` (centres undefined), the call was inactive.
Consider `CCC(C)n1ncn(-c2ccc(N3CCN(c4ccc(OCC5COC(Cn6cncn6)(c6ccc(Cl)cc6Cl)O5)cc4)CC3)cc2)c1=O` (centres undefined), for which the molecule was classed as inactive.
For `Brc1cnc(N2CCOCC2)nc1N1CCCCC1`, the result was inactive.
The same measure for `CCOc1ccc(CNC(=O)CCCn2nc(CC)n3c(cc4occc43)c2=O)cc1`: “inactive”; for `N#Cc1ccccc1Cn1c(=O)oc2ccccc21`: “inactive”.
In the case of `COC(=O)c1ccc(Oc2nc(N3CCCCC3)nc(N3CCOCC3)n2)cc1` it was “inactive”; in that of `CCCCNC(=O)CC1N=C2c3ccccc3N=C(SCC(=O)Nc3ccc(OC)cc3)N2C1=O` (centres undefined), “inactive”.
In the case of `O=C(/C=C/c1ccc(O)c(O)c1)OC1C(O)CC(OC(=O)/C=C/c2ccc(O)c(O)c2)(C(=O)O)CC1O` (centres undefined) it was “inactive”; in that of `N#Cc1ccccc1NC(=O)c1ccc2c(Cl)c3c(nc2c1)CCCC3`, “inactive”; in that of `CC(=O)N1N=C(c2ccc(C)cc2)OC1c1cccnc1` (centres undefined), “inactive”.
On to `COc1ccc(-c2nn(-c3ccccc3)cc2/C=N/O)cc1`, for which the molecule was called inactive.
In the case of `OCc1cn(-c2ccccc2)nc1-c1ccc(Br)cc1` it was “inactive”.
The same measure for `CC(Oc1ccc(F)cc1)C(=O)Nc1ccc2ccccc2c1` (centres undefined): “inactive”.
Regarding `O=[N+]([O-])c1ccc(N/N=C/c2ccccc2)cc1`, the result was inactive.
In the case of `Cc1c(C)n(C)c2ccc([N+](=O)[O-])cc12` it was “inactive”; in that of `O=c1c2sccc2n(Cc2cc(=O)n3ccccc3n2)c(=O)n1-c1ccccc1`, “inactive”.
In the case of `CN(Cc1nc2ccccc2c(=O)[nH]1)C(=O)c1cc(C2CC2)nn1-c1ccccc1` it was “inactive”; in that of `CCN(Cc1nc2ccccc2c(=O)[nH]1)C(=O)c1cc(C2CC2)nn1-c1ccccc1`, “inactive”; in that of `COc1ccccc1/C=C/C(=O)NCC(=O)N/N=C(/C)c1ccc(Cl)cc1`, “inactive”.
`Cc1nn2c(-c3ccc(F)cc3)ccnc2c1Br`: the outcome was inactive.
In the case of `CC(=O)c1sc(-c2ccccc2Cl)nc1C` it was “inactive”; in that of `O=C(Nc1ccon1)c1ccc(N2CCCCC2)c([N+](=O)[O-])c1`, “inactive”; in that of `c1csc(-c2nc3c4ccccc4c4ccccc4c3[nH]2)c1`, “inactive”.
As to `Cc1c(SCCO)c(=O)[nH]c2cc3c(cc12)OCO3`, the call was inactive.
With `O=C(/C=C/c1ccc(O)c(O)c1)O[C@@H]1C[C@](O)(C(=O)O)C[C@@H](O)[C@H]1O`, the call was inactive.
As to `COc1ccc2cc(CN(CCc3ccccc3)Cc3nnnn3Cc3ccco3)c(=O)[nH]c2c1`, the molecule was classed as inactive.
The same measure for `CCOC(=O)c1c(C)[nH]c(C(=O)COC(=O)C2(C)CC2(Cl)Cl)c1C` (centres undefined): “inactive”; for `O=c1nc(Nc2ccc(OCc3ccccc3)cc2)sc2ncccc12`: “inactive”.
The same measure for `Cc1csc(N(C)C(=O)CSc2nnc(COc3ccccc3C)o2)n1`: “inactive”.
The same measure for `COC(=O)c1ccc(NC2c3ncccc3C(=O)N2Cc2cccs2)cc1` (centres undefined): “inactive”; for `Cc1[nH]c2ccccc2c1C(=O)CSc1ccccn1`: “inactive”; for `Cc1ccc(Nc2nc(N3CCOCC3)nc(N3CCOCC3)n2)cc1Cl`: “inactive”.
On to `CSc1nc2ccc(Nc3nc(N4CCOCC4)nc(N4CCOCC4)n3)cc2s1`, for which the result was inactive.
The same measure for `O=C(c1ccccc1Cl)N1CCN(c2ccccn2)CC1`: “inactive”; for `CSc1nnc(Cn2c(=O)sc3ccccc32)n1CCc1ccccc1`: “inactive”.
In the case of `CCOC(=O)CSc1nnc(CNC(=O)c2ccc([N+](=O)[O-])cc2)n1C` it was “inactive”.
In the case of `C#CCOCCOCCOCCNc1nc(N2CCN(C(=O)CCCCCCCCCCNC(=O)[C@@H]([C@H](C)O)n3cc(C)nn3)CC2)nc(N2CCN(C(=O)CCCCCCCCCCNC(=O)[C@@H]([C@H](C)O)n3cc(C)nn3)CC2)n1` it was “inactive”; in that of `Cc1ccccc1NC(=O)COC(=O)Cc1ccsc1`, “inactive”; in that of `COc1ccc(S(=O)(=O)N2CCN(CCO)CC2)cc1-c1nnc2c3ccccc3c(C)nn12`, “inactive”.
As for `Cc1cc(N2C(=O)CC(N3CCN(c4ccc(C(=O)c5cccs5)cc4)CC3)C2=O)no1` (centres undefined), the call was inactive.
The same measure for `C/C(=N/OCO/N=C(/C)c1ccc(F)cc1)c1ccc(F)cc1`: “inactive”.
For the molecule `O=c1c(OC2OC(CO)C(O)C(O)C2OC2OC(CO)C(O)C(O)C2OC2OC(CO)C(O)C(O)C2O)c(-c2ccc(O)c(O)c2)oc2cc(O)cc(O)c12` (centres undefined), the outcome was inactive.
Take `CCC(=O)Nc1ccc(C(=O)OCc2ccccc2Cl)cc1`: the call was inactive.
On to `Cc1ccc(-n2c(=O)c3sccc3n(Cc3cc(=O)n4ccccc4n3)c2=O)cc1F`, for which the molecule was called inactive.
Turning to `COc1ccc(Br)cc1/C=C/C(=O)Nc1ccc2ccccc2c1`, the molecule was classed as inactive.
For `CCOc1cc(/C=N\Nc2nc(Nc3ccccc3)nc(N3CCOCC3)n2)ccc1OC(=O)c1ccco1`, the molecule was called inactive.
`S=C(NCCc1ccccc1)N/N=C/c1cccc(Cl)c1Cl`: the molecule was called inactive.
For `c1ccc2c(c1)OCCc1c-2[nH]c2ccccc12`, the molecule was classed as inactive.
In the case of `COC(=O)c1ccc(Cn2c(CN3CCOCC3)nc3ccccc3c2=O)o1` it was “inactive”; in that of `CCn1c(=NC(=O)c2ccco2)sc2cccc(F)c21`, “inactive”; in that of `CC(=NCc1ccco1)C1=C(O)c2ccccc2C1=O`, “inactive”.
The same measure for `Cn1nnc(-c2ccc(OCc3ccccc3F)cc2)n1`: “inactive”; for `CC/C(=N\Nc1ccc([N+](=O)[O-])cc1)c1ccccc1`: “inactive”; for `COC(=O)c1cc2n3ccccc3c(C)c(-c3ccccc3)c-2c1C(=O)OC`: “inactive”.
With `CCOc1ccc2nc(NC(=O)C(CCSC)NS(=O)(=O)c3cccs3)sc2c1` (centres undefined), the molecule was classed as inactive.
On to `O=C(CSc1ccccn1)Nc1nc2c(ccc3ccccc32)s1`, for which the result was inactive.
The same measure for `COCCn1c(-c2ccccc2Cl)nc2c(c(=O)c3ccccc3n2C)c1=O`: “inactive”; for `Cc1ccc(-c2nc3c(c(=O)c4ccccc4n3C)c(=O)n2Cc2ccco2)cc1`: “inactive”.
For the molecule `COc1ccc(Cn2c(-c3ccccc3C)nc3c(c(=O)c4ccccc4n3C)c2=O)cc1`, the outcome was inactive.
In the case of `COCCn1c(-c2cccc(Br)c2)nc2c(c(=O)c3ccccc3n2C)c1=O` it was “inactive”; in that of `Nn1c(COc2ccccc2)nc2ccccc2c1=O`, “inactive”.
